# Data taken from paper PMC5540273 (PLoS ONE, 2017).
# Test system: T1, CTK
# T1 construct: gene MATK
# Settings: concentration: 1 μM, replicates: in singlicate; n = 1
# 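Also: KINOMEscan kinase panel screen.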
row,Compound,%Inh [%]
1,COc1cc2ncnc(Nc3cccc(Br)c3)c2cc1OC.Cl [GI230329],0
2,CS(=O)(=O)CCNCc1nc(-c2ccc3ncnc(Nc4ccc(OCc5ccccc5)c(Cl)c4)c3c2)cs1.Cl [GW582764],0
3,COc1ccc2cc(-c3nc(-c4ccccc4C(C)C)[nH]c3-c3ccncc3)ccc2c1 [SB-660566],0
4,COc1ccc(Nc2nccc(N3CCC(NC(=O)C(C)c4ccc(Cl)cc4)CC3)n2)cc1 (centres unmarked) [GSK1379812],0
5,Cc1ccccc1-c1cc(-c2c[nH]nc2-c2ccccn2)ccn1 [GW680061],0
6,CC[C@@H]1CO[C@H](C(=O)Nc2ccccc2)CN1c1cc(-c2ccc3c(N)n[nH]c3c2)nc(NC)n1 [GSK2376236],0
7,O=C1NC(=O)C(c2ccc(Cl)cc2)=C1Nc1cccc(Cl)c1 [SB-317651],16
8,Cc1c(Cn2c3ccccc3n3c(=O)cc(N4CCOCC4)nc23)cccc1C(F)(F)F [GSK2306394],10
9,Cc1ccc(NC(=O)Nc2ccccc2F)cc1-c1ccc(C(=O)Nc2ccncc2)cc1 [GSK1398477],0
10,O=c1cc(N2CCOCC2)nc2n(Cc3cccc(Cl)c3Cl)c3ccccc3n12 [GSK2299009],0
11,CC(=O)c1c(C)c2cnc(Nc3ccn(C)n3)nc2n(C2CCCC2)c1=O,0
12,COc1cccc(CNC(=O)NC2CCN(c3ccnc(Nc4ccc(F)cc4)n3)C2)c1 (centres unmarked) [GSK1379723],22
13,CC(=O)c1c(C)c2cnc(Nc3ccc(N4CCNCC4)cn3)nc2n(C2CCCC2)c1=O,0
14,COc1cccc(C2=C(Nc3cc(Cl)c(O)c(Cl)c3)C(=O)NC2=O)c1 [SB-390767],10
15,Cc1ccccc1Cn1ccn2c(=O)cc(N3CCOCC3)nc12 [GSK2269905],0
16,Fc1ccc(-c2nn3cccc(F)c3c2-c2ccncc2)cc1 [GW475620],0
17,Cc1nccc(-c2c(-c3ccc(F)cc3)ncn2CCCN2CCOCC2)n1.Cl [SB-282975],0
18,Cc1cccc2c(-c3ccncn3)c(-c3ccc(F)cc3)nn12 [GW515532],0
19,COc1ccc(Nc2nccc(NCCNC(=O)Nc3cc(C)ccc3C)n2)cc1 [GSK1379899],4

row,Compound,%Inh [%]
1,Nc1nccc(-c2c(-c3ccc(F)cc3)ncn2C2CCN(Cc3ccccc3)CC2)n1 [SB-219980],11
2,CS(=O)(=O)Cc1ccc(Nc2nccc(-c3c(-c4cccc(NC(=O)C5CCCCC5)c4)nn4ncccc34)n2)cc1 [GSK350559],38
3,Cc1ccc(NC(=O)Nc2ccc(Cl)c(C(F)(F)F)c2)cc1-c1ccc(C(=O)Nc2ccncc2)cc1 [GSK1398470],0
4,O=c1cc(N2CCOCC2)nc2n(Cc3ccccc3F)ccn12 [GSK2297428],0
5,O=C(Nc1n[nH]c2nc(-c3ccco3)c(Br)cc12)C1CCN(Cc2ccccc2)C1.O=C(O)[C@H](O)[C@@H](O)C(=O)O (centres unmarked) [SB-742034],71
6,CCn1c(-c2c(N)noc2C)nc2cnccc21 [SB-737856],14
7,Cn1cnc2c(N)ncnc21 [SKF-97623],0
8,O=C(Nc1n[nH]c2cc(-c3ccsc3)ccc12)C1CC1 [SB-732932],32
9,CN1c2ccc(-c3ccc(C(N)=O)cc3)cc2-c2[nH]ncc2S1(=O)=O,0
10,Cl.Cl.Cl.N#Cc1ccc(CCNc2nccc(-c3cccc(CN4CCNCC4)c3)n2)cc1 [GSK2137462],2
11,Cn1cncc1C(=O)NC1CCN(c2ccnc(Nc3ccc(F)cc3)n2)C1 (centres unmarked) [GSK1379717],0
12,CS(=O)(=O)CCNCc1nc(-c2ccc3ncnc(Nc4ccc5c(cnn5Cc5ccccc5)c4)c3c2)cs1.Cl.Cl [GW569716],0
13,Cc1cnc(N)c(/C=C/c2cncc(C(=O)NCCc3ccc(Cl)cc3Cl)c2)c1.Cl [GSK190937],0
14,CNCc1ccc2nc(NC(=O)c3ccc(C(C)(C)C)cc3)cn2c1,45
15,CNc1cc(-c2ccc3c(N)n[nH]c3c2)nc(N)n1 [GSK2224810],0
16,CNc1nc(-c2ccc3c(N)n[nH]c3c2)cc(N2C[C@@H](C(=O)Nc3ccccc3)CC[C@H]2C)n1 [GSK2298859],0
17,COc1ccc(Nc2nccc(N3CCC(NC(=O)c4cc5ccccc5s4)C3)n2)cc1 (centres unmarked) [GSK1379738],0
18,COc1ccc(CSc2nnc(-c3ccc4nccn4c3)o2)cc1C(F)(F)F,0

# Test system: DAPK1
# Settings: concentration: 1 μM, replicates: in singlicate; n = 1
row,Compound,%Inh [%]
1,COc1cc2ncnc(Nc3cccc(Br)c3)c2cc1OC.Cl [GI230329],0
2,CS(=O)(=O)CCNCc1nc(-c2ccc3ncnc(Nc4ccc(OCc5ccccc5)c(Cl)c4)c3c2)cs1.Cl [GW582764],0
3,COc1ccc2cc(-c3nc(-c4ccccc4C(C)C)[nH]c3-c3ccncc3)ccc2c1 [SB-660566],0
4,COc1ccc(Nc2nccc(N3CCC(NC(=O)C(C)c4ccc(Cl)cc4)CC3)n2)cc1 (centres unmarked) [GSK1379812],3
5,Cc1ccccc1-c1cc(-c2c[nH]nc2-c2ccccn2)ccn1 [GW680061],0
6,CC[C@@H]1CO[C@H](C(=O)Nc2ccccc2)CN1c1cc(-c2ccc3c(N)n[nH]c3c2)nc(NC)n1 [GSK2376236],17
7,O=C1NC(=O)C(c2ccc(Cl)cc2)=C1Nc1cccc(Cl)c1 [SB-317651],8
8,Cc1c(Cn2c3ccccc3n3c(=O)cc(N4CCOCC4)nc23)cccc1C(F)(F)F [GSK2306394],12
9,Cc1ccc(NC(=O)Nc2ccccc2F)cc1-c1ccc(C(=O)Nc2ccncc2)cc1 [GSK1398477],0
10,O=c1cc(N2CCOCC2)nc2n(Cc3cccc(Cl)c3Cl)c3ccccc3n12 [GSK2299009],13
11,CC(=O)c1c(C)c2cnc(Nc3ccn(C)n3)nc2n(C2CCCC2)c1=O,0
12,COc1cccc(CNC(=O)NC2CCN(c3ccnc(Nc4ccc(F)cc4)n3)C2)c1 (centres unmarked) [GSK1379723],0
13,CC(=O)c1c(C)c2cnc(Nc3ccc(N4CCNCC4)cn3)nc2n(C2CCCC2)c1=O,0
14,COc1cccc(C2=C(Nc3cc(Cl)c(O)c(Cl)c3)C(=O)NC2=O)c1 [SB-390767],0
15,Cc1ccccc1Cn1ccn2c(=O)cc(N3CCOCC3)nc12 [GSK2269905],0
16,Fc1ccc(-c2nn3cccc(F)c3c2-c2ccncc2)cc1 [GW475620],0
17,Cc1nccc(-c2c(-c3ccc(F)cc3)ncn2CCCN2CCOCC2)n1.Cl [SB-282975],0
18,Cc1cccc2c(-c3ccncn3)c(-c3ccc(F)cc3)nn12 [GW515532],6
19,COc1ccc(Nc2nccc(NCCNC(=O)Nc3cc(C)ccc3C)n2)cc1 [GSK1379899],0

row,Compound,%Inh [%]
1,Nc1nccc(-c2c(-c3ccc(F)cc3)ncn2C2CCN(Cc3ccccc3)CC2)n1 [SB-219980],0
2,CS(=O)(=O)Cc1ccc(Nc2nccc(-c3c(-c4cccc(NC(=O)C5CCCCC5)c4)nn4ncccc34)n2)cc1 [GSK350559],0
3,Cc1ccc(NC(=O)Nc2ccc(Cl)c(C(F)(F)F)c2)cc1-c1ccc(C(=O)Nc2ccncc2)cc1 [GSK1398470],8
4,O=c1cc(N2CCOCC2)nc2n(Cc3ccccc3F)ccn12 [GSK2297428],0
5,O=C(Nc1n[nH]c2nc(-c3ccco3)c(Br)cc12)C1CCN(Cc2ccccc2)C1.O=C(O)[C@H](O)[C@@H](O)C(=O)O (centres unmarked) [SB-742034],0
6,CCn1c(-c2c(N)noc2C)nc2cnccc21 [SB-737856],0
7,Cn1cnc2c(N)ncnc21 [SKF-97623],100
8,O=C(Nc1n[nH]c2cc(-c3ccsc3)ccc12)C1CC1 [SB-732932],4
9,CN1c2ccc(-c3ccc(C(N)=O)cc3)cc2-c2[nH]ncc2S1(=O)=O,54
10,Cl.Cl.Cl.N#Cc1ccc(CCNc2nccc(-c3cccc(CN4CCNCC4)c3)n2)cc1 [GSK2137462],28
11,Cn1cncc1C(=O)NC1CCN(c2ccnc(Nc3ccc(F)cc3)n2)C1 (centres unmarked) [GSK1379717],13
12,CS(=O)(=O)CCNCc1nc(-c2ccc3ncnc(Nc4ccc5c(cnn5Cc5ccccc5)c4)c3c2)cs1.Cl.Cl [GW569716],0
13,Cc1cnc(N)c(/C=C/c2cncc(C(=O)NCCc3ccc(Cl)cc3Cl)c2)c1.Cl [GSK190937],10
14,CNCc1ccc2nc(NC(=O)c3ccc(C(C)(C)C)cc3)cn2c1,0
15,CNc1cc(-c2ccc3c(N)n[nH]c3c2)nc(N)n1 [GSK2224810],18
16,CNc1nc(-c2ccc3c(N)n[nH]c3c2)cc(N2C[C@@H](C(=O)Nc3ccccc3)CC[C@H]2C)n1 [GSK2298859],11
17,COc1ccc(Nc2nccc(N3CCC(NC(=O)c4cc5ccccc5s4)C3)n2)cc1 (centres unmarked) [GSK1379738],0
18,COc1ccc(CSc2nnc(-c3ccc4nccn4c3)o2)cc1C(F)(F)F,0
